# Source: PubChem BioAssay AID598 (SRMLSC, 2007)
# In all, about 85,000 compounds went through this assay and about 5,100 (6%) were called active.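 The calls were made as follows: active = viability at or below 40%; inactive = viability above 40%.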 Only a selection was taken, and actives are over-represented in it overall.
# Experiment: proliferation blockers of H69AR lung cancer cells, primary screen, cell-based, human, 86K library (AID 598);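 also: multidrug resistant small cell line overexpressing MRP-1 efflux transporter; 100% = mean luminescence of untreated control wells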
# Details: H69AR lung tumor viability, ATP luminescence, 72 h; at 10 µM; active compounds read low
row,Structure (SMILES),viability
1,Cc1cccc(NC(=O)C2CC(=O)OC23CCCC3)c1 (stereo not given),102% (inactive)
2,CCOn1c(SC(C)C)nc2ccccc2c1=O,103% (inactive)
3,CCN1CCN(C(c2cccnc2)c2cc(Cl)c3cccnc3c2O)CC1 (stereo not given),102% (inactive)
4,CCCCn1c(SCC(=O)NCCc2ccc(OC)c(OC)c2)nc2c1c(=O)n(C)c(=O)n2C,86.6% (inactive)
5,O=C(N/N=C\c1cccc(Br)c1)c1ccccc1-n1cccc1,93.7% (inactive)
6,COc1ccc(Nc2oc(-c3ccccc3Cl)nc2C#N)cc1,14.3% (active)
7,COCCNS(=O)(=O)c1cc(Br)ccc1OC,106% (inactive)
8,COc1cc2c(cc1OC)CN(C(=O)c1cc(=O)c3ccccc3o1)CC2,18.1% (active)
9,COC(=O)c1ccc(NC(=O)C23CC4CC(C2)CC(n2cnc(Cl)n2)(C4)C3)cc1,72.7% (inactive)
10,C=CCn1c(SCC(=O)NCc2ccccc2)nnc1-c1cc(Br)ccc1O,87.8% (inactive)
11,CCN1CC=C2C(C#N)=C(N)C(C#N)(C#N)[C@H](c3ccoc3)[C@H]2C1,84.8% (inactive)
12,COc1ccc(-c2nnco2)cc1OC,107% (inactive)
13,N=c1n(Cc2ccc(Cl)cc2)c2ccccc2n1CC(O)c1ccco1 (stereo not given),14.7% (active)
14,Cc1cccc(N2CCN(C(=O)C3CCN(S(=O)(=O)c4cnc[nH]4)CC3)CC2)c1C,93.6% (inactive)
15,Cc1ccc(-n2nc3cc(C)c(NC(=O)c4cccnc4)cc3n2)cc1,82% (inactive)
16,Cc1nn(-c2ccccc2)c2sc(C(=O)N(Cc3ccco3)C(C)C(=O)NC(C)(C)C)cc12 (stereo not given),7.03% (active)
17,Cc1[nH]n(-c2ccc([N+](=O)[O-])cc2)c(=O)c1C=NCCN1CCN(C(=O)c2ccccc2F)CC1,39.4% (active)
18,N=c1c2c3c(sc2nc2n1CCCCC2)CCCC3,84% (inactive)
19,Cc1ccccc1N1CCN(CCCOc2ccc3c(C)cc(=O)oc3c2)CC1,58.7% (inactive)
20,CCCn1c(SCC(=O)Nc2cccc(C(=O)OCC)c2)nnc1-c1ccoc1C,78.9% (inactive)
21,COc1cccc(N=c2oc3c(C)ncc(CO)c3cc2C(N)=O)c1,68% (inactive)
22,COc1ccc(-c2nnc(SC(=O)N3c4ccccc4Sc4ccccc43)o2)cc1,4.55% (active)
23,CCN1CCN(c2c(Cl)cccc2NC(=O)c2ccc(Br)o2)CC1,90.5% (inactive)
24,CC(=O)OC(C(=O)NC1CCCCC1)c1ccccc1 (stereo not given),92.1% (inactive)
25,Cn1nc(-c2ccccc2)c(-c2nc(-c3ccc(Cl)cc3)no2)c1Cl,34.3% (active)

row,Structure (SMILES),viability
1,CCOC(=O)C1=C(CN2CCc3ccccc32)NC(=O)NC1c1cccc([N+](=O)[O-])c1 (stereo not given),16.4% (active)
2,Cc1cccc(-c2nc3c(c(SCC(=O)N4CCOCC4)n2)CCCC3)c1,70.3% (inactive)
3,CCCc1nc2ccccc2c(C(=O)OCC(=O)c2ccc3c(c2)NC(=O)CO3)c1CC,43.2% (inactive)
4,Cc1ccc(-n2c(SCC(=O)Nc3ccc4c(c3)OCO4)nnc2-c2ccccn2)cc1,65.9% (inactive)
5,C=C(Cl)COC(=O)C1C2C=CC(C2)C1C(=O)O (stereo not given),101% (inactive)
6,COc1ccc(CC(=O)Nc2ccc(-c3nnc(-c4ccc(C)cc4)o3)cc2)cc1,2.28% (active)
7,CCOC(=O)c1cnn(Cc2ccccc2Cl)c1N,96.2% (inactive)
8,Cc1cc(C)c(S(=O)(=O)N2C=CC(C(F)(F)F)=NCC2)c(C)c1,109% (inactive)
9,Cc1ccc(NC(=O)Nc2ccc3oc(C)nc3c2)cc1,74.5% (inactive)
10,Cc1cc(C)n(-c2nc(SCC(=O)N3CCCC3)c3c4c(sc3n2)CCCC4)n1,57.6% (inactive)
11,COc1cc(C(=O)N(Cc2ccc(N(C)C)cc2)C2CCS(=O)(=O)C2)cc(OC)c1OC (stereo not given),80.1% (inactive)
12,CCCSc1nc2c(c(=O)[nH]c(=O)n2C)n1CCc1ccccc1,74% (inactive)
13,Cc1cc(C)c2nc(N3CCCC3)c(C#N)cc2c1,91.6% (inactive)
14,O=C1CCCC2=C1C(c1cccs1)n1nc(SCc3ccccc3)nc1N2 (stereo not given),28.9% (active)
15,CC(C)Cn1c(N)c(C(=O)NCc2cccs2)c2nc3ccccc3nc21,1.75% (active)
16,O=C(NCCSCc1ccccc1)c1ccc(Cl)c(S(=O)(=O)N2CCOCC2)c1,72.6% (inactive)
17,Cc1nc2ccccc2c2oc(C(=O)NCC3CCCO3)cc12 (stereo not given),82.4% (inactive)
18,CCN(CC)C(=O)CSc1nnc(-c2cccc(OC)c2)o1,76.1% (inactive)
19,CCN(CC)CCCNC(=O)CCc1ccccc1,97.4% (inactive)
20,C/C=C/C(=O)Nc1nnc(C(C)C)s1,96.5% (inactive)
21,Cn1c(CCN2CCCCCC2)nc2cc(NC(=O)Nc3ccccc3)ccc21,9.15% (active)
22,CCOC(=O)N1CCC(NC(=O)c2ccc3nc(N4CCOCC4)sc3c2)CC1,95.7% (inactive)
23,CN(C)c1nc(N)nc(CSc2ccccn2)n1,91% (inactive)
24,c1ccc(-n2nc3ccccc3n2)cc1,96% (inactive)
25,CCOC(=O)c1sc(=S)n(-c2cccc(OC)c2)c1N,97.3% (inactive)

row,Structure (SMILES),viability
1,CC(C)Cn1cnc2c1c(=O)n(CC(O)c1ccccc1)c(=O)n2CC(C)C (stereo not given),28% (active)
2,CC(=O)C1=C(C)NC(C)=C(C(C)=O)C1c1cn(-c2ccccc2)nc1-c1cccs1,93.4% (inactive)
3,Cc1nnc(SCc2nc3ccccc3nc2C)s1,97.2% (inactive)
4,Cc1ccc(Nc2cc(=O)n(C3CCCCC3)c(=O)[nH]2)cc1C,9.54% (active)
5,CC(C)C(=O)Nc1c(C(=O)c2ccc(F)cc2)oc2ccccc12,83.5% (inactive)
6,C=CCn1c(SCc2c(C)noc2C)nc2sc3c(c2c1=O)CCC(C)C3 (stereo not given),29.4% (active)
7,CCC(=O)Nc1nc2ccccc2n1Cc1ccccc1C,65.7% (inactive)
8,Cc1ccc(S(=O)(=O)NCC(C)NS(C)(=O)=O)cc1 (stereo not given),95.2% (inactive)
9,CCOC(=O)c1c(N=CN(C)C)c(C#N)c2n1CCCC2,90.8% (inactive)
10,Cn1c(=O)c2c(nc(N3CCCCCC3)n2CC(O)COc2ccc(Cl)cc2)n(C)c1=O (stereo not given),28.2% (active)
11,Cc1ccc(N(Cc2ccc(C(=O)Nc3ccccc3C(=O)NCc3ccco3)cc2)S(C)(=O)=O)cc1C,79.5% (inactive)
12,Cc1cc(NC(=O)CS(=O)(=O)c2cn(C)c3ccccc23)no1,78.6% (inactive)
13,COC(=O)c1ccccc1NC(=O)CN(Cc1ccc(Cl)cc1)S(C)(=O)=O,60.9% (inactive)
14,CC(C)c1cc(C(=O)O)n[nH]1,102% (inactive)
15,Cc1ccc(Cn2ccc(NC(=O)c3cc(C(C)C)on3)n2)cc1,95% (inactive)
16,COC(=O)c1cccc(-n2[nH]nnc2=S)c1,87.1% (inactive)
17,COc1ccccc1-n1c(CNC(=O)c2ccccc2)nnc1SCC(=O)Nc1nnc(C)s1,108% (inactive)
18,Clc1ccc(Nc2nc(-c3cccs3)cs2)nc1,31.8% (active)
19,C=CCO/N=C(\C)c1c(O)c(C)c(-c2ccccc2)n(-c2ccccc2)c1=O,96.7% (inactive)
20,Cc1cccc(C)c1NC(=O)CCCSc1nnc(-c2ccco2)n1-c1ccccc1,34.3% (active)
21,c1ccc(Nc2nc(-c3ccncc3)cs2)nc1,86.7% (inactive)
22,Cc1cc(C)nc(N2CCN(c3ncnc4c3oc3ccccc34)CC2)n1,103% (inactive)
23,N=c1c2c3c(sc2ncn1CCCN1CCOCC1)CCCCC3,71% (inactive)
24,CC(=O)Nc1nonc1-c1nc2ccccc2n1Cc1ccccn1,84.4% (inactive)
25,O=C1Nc2cc(Cl)c(Cl)cc2N(O)N1c1cc(Cl)cc(Cl)c1,102% (inactive)

row,Structure (SMILES),viability
1,O=C(Nc1ncc2c(n1)CC(c1ccco1)CC2=O)c1ccc(Cl)cc1 (stereo not given),80.7% (inactive)
2,CCc1c(O)nc(SCC(=O)Nc2ccccc2)n(C(C)CC)c1=O (stereo not given),74.6% (inactive)
3,CC(C)n1c(-c2cccs2)nc2ccccc21,89.8% (inactive)
4,Cc1cc(C)n(-c2nnc(C)n2NC(=O)c2cccc(Cl)c2)n1,88.1% (inactive)
5,C/C=C/C(=O)OCC(=O)Nc1ccc(F)cc1Cl,98.4% (inactive)
6,O=C(CN1CCOCC1)Nc1cc(Cl)ccc1Cl,93.4% (inactive)
7,CCOC(=O)/C(C#N)=C\c1c(C)cc(C)c(COC(C)=O)c1C,95.1% (inactive)
8,CC(c1ccco1)N(C(=O)Nc1ccccc1)C1CCCCC1 (stereo not given),77.7% (inactive)
9,Cc1c(-c2ccccc2)nc(N)c(C#N)c1-c1cccs1,77% (inactive)
10,O=C(c1ccc(Cl)cc1)c1ccc(OCC(O)CN2CCCCC2)cc1 (stereo not given),64.1% (inactive)
11,CCOc1ccc(NC(=O)CN2CCN(CC(=O)Nc3ccc(OC)cc3)CC2)cc1,56.5% (inactive)
12,Cc1nnc(NCCO)c2ccccc12,89.8% (inactive)
13,COc1ccc(NC(=O)c2ccc(OC)cc2)cc1,105% (inactive)
14,CCOC(=O)c1cc2n(c1C)-c1ccccc1C2=O,90.3% (inactive)
15,Cn1cc(S(=O)(=O)N2CCN(c3ccc(F)cc3)CC2)c(=O)n(C)c1=O,91.4% (inactive)
16,COc1ccccc1N1CCN(C(=O)c2cn(-c3ccccc3)nc2-c2cccnc2)CC1,21.9% (active)
17,COc1cc(CC(=O)NCc2cccs2)cc(OC)c1OC,106% (inactive)
18,NC(=O)c1sc2nc3c(c(-c4ccccc4)c2c1N)CCC3,73.2% (inactive)
19,CCOc1ccc(NC(=O)C2CCCN(C(=O)Nc3ccccc3)C2)cc1 (stereo not given),79.5% (inactive)
20,COc1ccc(-c2cn(-c3ccc(C)cc3)c(=O)n2CC(=O)Nc2ccc(OC)c(OC)c2)cc1,76.5% (inactive)
21,O=C(O)CCC(=O)NCc1ccc(C(=O)O)cc1,96% (inactive)
22,Cc1[nH]n(-c2cccc(Cl)c2)c(=O)c1-c1ccc(Cl)cc1,109% (inactive)
23,O=C(Nc1ccccc1)c1ccc2c(c1)OCO2,82.3% (inactive)
24,O=C1C(Cl)=C(N2CCOCC2)C(=O)N1c1ccccc1,86.6% (inactive)
25,CC1CCc2c(nc3ncnn3c2Nc2ccc(OC(F)(F)F)cc2)C1 (stereo not given),69.4% (inactive)
